This is an account of results in PubChem BioAssay (NCI).

“And” between values parts separate entries of the source, which are not always exact repeats. Equal values may be shown once. The panel holds about 83,000 compounds, 20% with a hit somewhere; the sample as a whole holds those more often.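 Activity criterion: percent growth below 10, measured after cells in 96-well plates were exposed to a single compound concentration for 48 hours.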 Values without a mark were called inactive. The source made the active and inactive calls.

Experiment in all cases: NCI-60 one-dose screen, 48 h (100 = growth as untreated, 0 = no growth, -100 = all killed)
In experiment [1] the test system is UACC-62 melanoma.
The subject of experiment [2] is HCT-15 colon. As to conditions: 10 µM.
Experiment [3] relates to HT29 colon. Particulars: 10 µM.
Experiment [4] relates to SNB-75 CNS. Particulars: 10 µM.
Experiment [5] concerns SNB-19 CNS. Particulars: 10 µM.
Experiment [6] has as its system U251 CNS. As to conditions: 10 µM.
Experiment [7] has as its system PC-3 prostate. Particulars: 10 µM.
The subject of experiment [8] is SK-MEL-5 melanoma. Particulars: 10 µM.
Experiment [9] concerns LOX IMVI melanoma. As to conditions: 10 µM.
Experiment [10] has as its system SK-MEL-28 melanoma. Particulars: 10 µM.

As for `Cc1ccc2nc(N/N=C/c3ccc(C)s3)cc(C)c2c1`, in experiment [1] (100 µM), the growth is -99.1% (active) and -100% (active).

As to `CSc1ccc2c(c1)C(N1CCN(C)CC1)Cc1ccccc1S2` (stereo not given), the growth is 10.3% in experiment [2]; -15.9% (active) in experiment [3]; 0.687% (active) in experiment [4]; 54.7% in experiment [5]; 33.3% in experiment [6]; 26.5% in experiment [7]. Besides, the growth is -86.6% (active) in [8], -69.5% (active) in experiment [1] (10 µM), -5.64% (active) in experiment [9] and -63.8% (active) in [10].

For the compound `S=c1[nH]nc(Cc2ccccc2)c(=S)[nH]1`, the growth in [2] is 102%; in experiment [3], 97.4%; in experiment [4], 92.8%; in experiment [5], 109%; in experiment [6] it was 100%; in [7], 89.1%. In addition, the growth in [8] is 110%; in experiment [1] (10 µM), 110%; in experiment [9] it was 94.4%; in experiment [10], 114%.

Take `Cc1cc(NCCCN(C)C)c2ccc3c(ccc4c(NCCCN(C)C)cc(C)nc43)c2n1`: the growth in experiment [2] is -34.6% (active); in [3], -50.9% (active); in [4] it was -90% (active); in experiment [5], -32.8% (active); in [6], -30.5% (active); in [7], -56.3% (active). Besides, the growth in experiment [8] is -97.6% (active); in experiment [1] (10 µM), -96.9% (active); in experiment [9], -76% (active); in experiment [10], -97.6% (active).

In the case of `CN1CCN(c2ccc3nc(-c4ccc5nc(-c6ccc(O)cc6)[nH]c5c4)[nH]c3c2)CC1`, the growth in experiment [2] was 94.3%; in experiment [3], 82.1%; in [4] it was 54.9%; in experiment [5], 106%; in experiment [6], 87.5%; in experiment [7], 69.7%. The growth in [8] is -19.3% (active); in experiment [1] (10 µM) it was 39.5%; in [9], 93.9%.

Turning to `CN(C)CCC(=O)c1c[nH]c2ccccc12`, the growth in [2] was 110%; in experiment [3], 101%; in experiment [4], 99.8%; in [5] it was 112%; in [6], 106%; in experiment [7] it was 84.3%. Further, the growth in [8] is 113%; in experiment [1] (10 µM) it was 113%; in experiment [9], 103%; in [10], 115%.

As for `Cc1cnc(/C=N\NC(N)=S)c2cccc(N)c12`, the growth was 24.9% in [2]; 35.8% in [3]; -2.85% (active) in experiment [4]; 24% in experiment [5]; 25% in experiment [6]; 29% in [7]. Besides, the growth in experiment [8] was 54.8%; in experiment [1] (10 µM) it was -15.7% (active); in experiment [9], 6.91% (active); in experiment [10], 34.5%.

On to `COc1ccc2c(C)cc(N/N=C/c3sccc3C)nc2c1`, for which, in experiment [1] (100 µM), the growth is -100% (active).

Turning to `BrC/C=C/C[P+](c1ccccc1)(c1ccccc1)c1ccccc1`, the growth is 37.3% in experiment [2]; 60% in experiment [3]; 46.6% in experiment [5]; 18.2% in experiment [6]; 22.4% in [7]; 53.9% in experiment [8]. Further, the growth is 52.8% in [1] (10 µM), 2.3% (active) in [9] and 53.2% in experiment [10].

As to `CCCCCCCCCCCCCCCCCN`, the growth in experiment [2] is 104%; in experiment [3], 98.9%; in experiment [4] it was 92.6%; in [5], 102%; in experiment [6], 96.3%; in [7], 92.3%. The growth was 103% in experiment [8], 102% in experiment [1] (10 µM), 102% in experiment [9] and 101% in experiment [10].
